According to PubChem BioAssay (NCI):
About 83,000 compounds went through this panel and 20% of them were active in at least one assay; those are over-represented in the sample as a whole.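 Negative percent growth values reflect cell death: -40 means 40% of the cells present at the start died, and -100 means all died.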 A number with no mark means an inactive call. Calls of active or inactive are those of the source.

What follows are compounds tested on COLO 205 colon (assay: NCI-60 one-dose screen, 48 h (100 = growth as untreated, 0 = no growth, -100 = all killed)). Details: 10 µM.
Protocol: Cells are grown in 96 well plates and exposed to the test compound for 48 hours. Compounds are tested at a single concentration, which is 10^-5 M for most compounds. The reported endpoint is percent growth (GI% or GIPRCNT), where numbers from 0 - 100% represent growth inhibition, and numbers from -100% - 0 represent cell death. For example, a value of 40 represents 60% growth inhibition. A value of 0 means no net growth occurred over the course of the experiment. A value of -40 indicates 40% of cells at the beginning of the experiment died by the end of the experiment. A value of -100 means all cells are dead at the end of the experiment.
NCI-60 Human Tumor Cell Lines Screen was performed using the standard one-dose NCI protocol, which is described in more detail at https://dtp.cancer.gov/discovery_development/nci-60/default.htm.
Compounds with GIPRCNT values below 10 were considered active. Activity score was based on GIPRCNT using the following formula: […]
Score is 0 for GIPRCNT values of 100 or above, 50 for GIPRCNT values of 0, and 100 for GIPRCNT values of -100.

SMILES	growth
COc1ccc2c(c1)C(CC(=O)NN)CCC2 (stereo not given)	113%
COc1ccc(C2CC(c3cccs3)=NN2c2ccc(S(N)(=O)=O)cc2)cc1 (stereo not given)	-89.6% (active)
NC(N)=N/N=C(\N=Nc1ccccc1)c1ccc(Cl)cc1	48.1%
COc1cc(-c2ccc(N=Nc3ccc4c(S(=O)(=O)O)ccc(N)c4c3O)c(OC)c2)ccc1N=Nc1ccc2c(S(=O)(=O)O)ccc(N)c2c1O	95.7%
CN(C)CCCOc1ccc(OCCCN(C)C)c2c1C(=O)c1ccccc1C2=O	-57.9% (active)
Cc1cc(=O)n2nnc3cc(C(F)(F)F)ccc3n12	108%
CC(=O)N[C@H](C(=O)N[C@@H](CCCNC(=N)N)C(=O)N[C@@H](CCCCN)C(=O)N[C@@H](CCCNC(=N)N)C(=O)NC(C(=O)N[C@@H](CC(C)C)C(=O)N[C@@H](CCCNC(=N)N)C(=O)N[C@@]1(C)CCC/C=C\CCC[C@@](C)(C(=O)N[C@@H](CCCNC(=N)N)C(=O)N[C@@H](CCC(=O)O)C(=O)N[C@@H](CC(C)C)C(=O)N[C@H](C(=O)N[C@@H](CCC(=O)O)C(N)=O)C(C)C)NC(=O)[C@H](CCC(N)=O)NC(=O)[C@H](CC(C)C)NC(=O)[C@H](CC(C)C)NC1=O)[C@@H](C)O)C(C)C (stereo not given in full)	-53% (active)
O=C(Cn1cc(CO)nn1)Nc1nc2ccccc2s1	111%
Cc1ccc(NC(=S)NNC(=S)Nc2ccc(C)cc2)cc1	84.3%
c1ccc(/C(=N\Nc2ccc3ccccc3n2)c2ccccn2)cc1	26.5%
Oc1cccc(-c2nc3sccn3c2-c2ccncn2)c1	32.1%
COc1ccc2c(c1)C(=O)/C(=C/c1cccc(OCC(=O)c3ccc([N+](=O)[O-])cc3)c1)CO2	98.4%
C/C(=N\O)c1ccc(NC(=O)CSc2nnc(-c3ccccc3)n2-c2ccccc2)cc1	53.3%
COc1cc(-c2csc(NC(=O)Nc3cc(C(F)(F)F)cc(C(F)(F)F)c3)n2)cc(OC)c1OC	0.569% (active)
Clc1nc2ccccc2cc1Cn1nnc(Cc2ccccc2)n1	82.7%
CCn1c(SC/C(=N/O)c2ccccc2)nnc1-c1ccccc1	115%
O=C1OC(C(Cl)(Cl)Cl)OC1C(Cl)(Cl)Cl (stereo not given)	107%
COc1cc(-c2nn(-c3cccc(NC(=O)CCN4CCN(Cc5ccccc5)CC4)c3)cc2-c2ccncc2)ccc1Cl	-50.9% (active)
COc1cc(/C=C2\CCCC3=C2N=C2SC(C)=CN2C3c2cc(OC)c(OC)c(OC)c2)cc(OC)c1OC (stereo not given)	-71% (active)
COc1cc(-c2nn(-c3cccc(NC(=O)NCCNC(=O)c4ccccc4)c3)cc2-c2ccncc2)ccc1Cl	2.08% (active)

SMILES	growth
O=C(CN1CCN(C(=O)c2ccccc2)CC1)Nc1ccccc1SCc1ccccc1	82.3%
Clc1ccc(Cc2ccncc2)cc1	109%
COc1cccc(N=Nc2cccc(OC)c2)c1	107%
Cc1cccc(N=Cc2ccccc2O)c1C	106%
C=C(C)[C@@H]1CC[C@]2(COCCC#N)CC[C@]3(C)[C@H](CC[C@@H]4[C@@]5(C)Cc6c([nH]c7ccccc67)C(C)(C)[C@@H]5CC[C@]43C)[C@@H]12	-42.8% (active)
CN(C)CCOc1cccc(NC2=C(Cl)C(=O)C(Nc3cccc(OCCN(C)C)c3)=C(Cl)C2=O)c1	-82.9% (active)
CCOC(=O)c1cc(C(=O)c2cc(OC)c(OC)c(OC)c2)n2c1ccc1c3cccnc3ccc12	36.6%
CN1CCN(CCCn2c(=O)c3sc4ncccc4c3n3nnc(-c4ccccc4)c23)CC1	-96.5% (active)
C=C/C(C)=C/C[C@]1(C)[C@H](C)[C@@H](OC(=O)CCC)[C@H](O)[C@@]23C(=C[C@H](OC)C[C@@H]12)[C@@H](OC(=O)CCC)O[C@H]3OC(C)=O	-53.3% (active)
CC(C)(C)c1ccc(S(=O)(=O)N[C@H]2CC[C@H]3[C@@H]4CCc5cc(O)ccc5[C@H]4CC[C@]23C)cc1	8.52% (active)
CN1CCN(C2=Nc3ccccc3Oc3ccc(Cl)cc32)CC1	96.9%
CC1=NN(C(=O)c2nn(-c3ccc(Cl)cc3)cc2O)C(=O)C1	53%
COc1ccc(Cc2cnc(N)nc2N)cc1OC	108%
Cc1ccc(-c2c3c(N)nc(-c4cccnc4)nc3nc3c2c(C)nn3-c2ccccc2)cc1	83.6%
S=C(SSC(=S)N(c1ccccc1)c1ccccc1)N(c1ccccc1)c1ccccc1	132%
NS(=O)(=O)Oc1ccc(NC(=O)C2CCCCCC2)cc1	112%
O=C1c2ccccc2C(=O)c2c1ccc(C(Br)Br)c2[N+](=O)[O-]	69.6%
O=C1/C=C/[C@@H](O)[C@@H]2C[C@@H](O)C[C@H]2/C=C/CCC[C@H](C(F)(F)F)O1	-44.6% (active)
COc1cc2c(cc1NC(=O)C(Cl)Cl)-c1ccc(NC(=O)C(Cl)Cl)cc1C2	-86.5% (active)
Cc1c2cnccc2c(C)c2c1oc1ccccc12	52.3%
